This passage reports inhibition results from PubChem BioAssay.

Where “and” joins values, the source holds several entries; their conditions need not be identical. Equal values may be shown once. Calls of active or inactive are those of the source. Rule as the data show it, unless noted: active = inhibition above about 80%; inactive = the rest.

The first experiment in a line: HTB85 osteosarcoma cell growth inhibition, synergistic combos for chromothripsis tumors, BGB or cisplatin IC20 combos (AID 1671453).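 Also: cells exposed for 96 hours before readout; 0% = vehicle DMSO and 100% = high DMSO killing control.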 The following applies: HTB85 osteosarcoma cells, drug combinations, measured here: with cisplatin IC20, at 5 µM, stronger effect = higher value.
As for `O=c1[nH]cnc2c1ncn2C1CCC(CO)O1` (centres undefined), the inhibition is -50%.

`Nc1nc(Cl)nc2c1ncn2C1CC(O)C(CO)O1` (centres undefined): the inhibition is 90.5% and 90%.

With `Nc1ccn(C2CCC(CO)O2)c(=O)n1` (centres undefined), the inhibition was -30.1%.

The experiment is the same for the next values; noted with them: HTB85 osteosarcoma cells, drug combinations, single agent, at 5 µM, stronger effect = higher value.
Take `O=c1[nH]cnc2c1ncn2C1CCC(CO)O1` (centres undefined): the inhibition was -11.3%.

Consider `Nc1nc(Cl)nc2c1ncn2C1CC(O)C(CO)O1` (centres undefined), for which the inhibition is 94.7% and 91.5%.

Consider `Nc1ccn(C2CCC(CO)O2)c(=O)n1` (centres undefined), for which the inhibition was -16.7%.

The nature of another experiment: CRL2098 osteosarcoma cell growth inhibition, synergistic combos for chromothripsis tumors, BGB or cisplatin IC20 combos (AID 1671454).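 Also: cells exposed for 96 h before readout; 0% = vehicle DMSO and 100% = killing by high DMSO.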 The settings on record: CRL2098 osteosarcoma cells, drug combinations, at 0.5 µM, stronger effect = higher value.
For the compound `O=c1[nH]cnc2c1ncn2C1CCC(CO)O1` (centres undefined), the inhibition was -44.8% (inactive).

With `Nc1nc(Cl)nc2c1ncn2C1CC(O)C(CO)O1` (centres undefined), the inhibition is -92.1% (inactive) and -37.1% (inactive).

As for `Nc1ccn(C2CCC(CO)O2)c(=O)n1` (centres undefined), the inhibition is -61.6% (inactive).

Staying with this experiment, now noted: CRL2098 osteosarcoma cells, drug combinations, measured here: combination with BGB at IC20, at 0.5 µM, stronger effect = higher value.
For the compound `O=c1[nH]cnc2c1ncn2C1CCC(CO)O1` (centres undefined), the inhibition is -57.1%.

Consider `Nc1nc(Cl)nc2c1ncn2C1CC(O)C(CO)O1` (centres undefined), for which the inhibition is -60.9% and -36.5%.

Turning to `Nc1ccn(C2CCC(CO)O2)c(=O)n1` (centres undefined), the inhibition was -74.6%.

Still in this experiment, the particulars now being: CRL2098 osteosarcoma cells, drug combinations, measured here: combination with cisplatin at IC20, at 0.5 µM, stronger effect = higher value.
Consider `O=c1[nH]cnc2c1ncn2C1CCC(CO)O1` (centres undefined), for which the inhibition is -26.9%.

Turning to `Nc1nc(Cl)nc2c1ncn2C1CC(O)C(CO)O1` (centres undefined), the inhibition is -146% and -71.4%.

For the compound `Nc1ccn(C2CCC(CO)O2)c(=O)n1` (centres undefined), the inhibition was -68.6%.

A further experiment can be described thus: HD-MB03 medulloblastoma cell growth inhibition, synergistic combos for chromothripsis tumors, BGB or cisplatin IC20 combos (AID 1671455; in the data active = inhibition above about 83%;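 also: 0% = vehicle DMSO and 100% = high DMSO as cytotoxic control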). The following applies: HD-MB03 medulloblastoma cells, at 0.5 µM, stronger effect = higher value.
In the case of `O=c1[nH]cnc2c1ncn2C1CCC(CO)O1` (centres undefined), the inhibition is -5.57% (inactive).

Take `Nc1nc(Cl)nc2c1ncn2C1CC(O)C(CO)O1` (centres undefined): the inhibition was 93.4% (active) and 93.2% (active).

Consider `Nc1ccn(C2CCC(CO)O2)c(=O)n1` (centres undefined), for which the inhibition was -9.09% (inactive).

Still in this experiment, the particulars now being: HD-MB03 medulloblastoma cells, measured here: combo with BGB at IC20, at 0.5 µM, stronger effect = higher value.
For the compound `O=c1[nH]cnc2c1ncn2C1CCC(CO)O1` (centres undefined), the inhibition was determined as 0.583%.

As for `Nc1nc(Cl)nc2c1ncn2C1CC(O)C(CO)O1` (centres undefined), the inhibition is 87.7% and 88.9%.

With `Nc1ccn(C2CCC(CO)O2)c(=O)n1` (centres undefined), the inhibition is -13.9%.

Staying with this experiment, now noted: HD-MB03 medulloblastoma cells, measured here: combo with cisplatin at IC20, at 0.5 µM, stronger effect = higher value.
For the compound `O=c1[nH]cnc2c1ncn2C1CCC(CO)O1` (centres undefined), the inhibition was -5.27%.

In the case of `Nc1nc(Cl)nc2c1ncn2C1CC(O)C(CO)O1` (centres undefined), the inhibition was 96.3% and 94.8%.

With `Nc1ccn(C2CCC(CO)O2)c(=O)n1` (centres undefined), the inhibition is -16.6%.

The nature of a further experiment: UWB1.289 ovarian carcinoma cell growth inhibition, synergistic combos for chromothripsis tumors, BGB or cisplatin combos (AID 1671456).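 Also: cells exposed to compound for four days; 0% = vehicle DMSO and 100% = killing by high DMSO.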 The settings on record: UWB1.289 ovarian carcinoma cells, at 0.5 µM, stronger effect = higher value.
Take `O=c1[nH]cnc2c1ncn2C1CCC(CO)O1` (centres undefined): the inhibition was -1.68% (inactive).

In the case of `Nc1nc(Cl)nc2c1ncn2C1CC(O)C(CO)O1` (centres undefined), the inhibition is 12.5% (inactive) and 14.8% (inactive).

With `Nc1ccn(C2CCC(CO)O2)c(=O)n1` (centres undefined), the inhibition was 7.61% (inactive).

Still in this experiment, the particulars now being: UWB1.289 ovarian carcinoma cells, measured here: inhibition with BGB combination, at 0.05 µM, stronger effect = higher value.
Take `O=c1[nH]cnc2c1ncn2C1CCC(CO)O1` (centres undefined): the inhibition is -32%.

On to `Nc1nc(Cl)nc2c1ncn2C1CC(O)C(CO)O1` (centres undefined), for which the inhibition was -7.25% and -6.1%.

On to `Nc1ccn(C2CCC(CO)O2)c(=O)n1` (centres undefined), for which the inhibition is -29.4%.

Staying with this experiment, now noted: UWB1.289 ovarian carcinoma cells, measured here: inhibition with cisplatin combination, at 0.05 µM, stronger effect = higher value.
For the compound `O=c1[nH]cnc2c1ncn2C1CCC(CO)O1` (centres undefined), the inhibition is -6.01%.

For the compound `Nc1nc(Cl)nc2c1ncn2C1CC(O)C(CO)O1` (centres undefined), the inhibition was -13.8% and -6.66%.

Regarding `Nc1ccn(C2CCC(CO)O2)c(=O)n1` (centres undefined), the inhibition is -3.05%.

A further experiment is described as follows: LFS_MB_2R medulloblastoma cell growth inhibition, synergistic combos for chromothripsis tumors, cisplatin combos (AID 1671457).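 Also: cells exposed to compound for four days before readout.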 The settings on record: LFS_MB_2R medulloblastoma cells, at 0.5 µM, stronger effect = higher value.
As to `O=c1[nH]cnc2c1ncn2C1CCC(CO)O1` (centres undefined), the inhibition was -19.9% (inactive).

Consider `Nc1nc(Cl)nc2c1ncn2C1CC(O)C(CO)O1` (centres undefined), for which the inhibition was -3.57% (inactive) and 10.2% (inactive).

Consider `Nc1ccn(C2CCC(CO)O2)c(=O)n1` (centres undefined), for which the inhibition is -6.12% (inactive).

Staying with this experiment, now noted: LFS_MB_2R medulloblastoma cells, measured here: combination with cisplatin, at 0.5 µM, stronger effect = higher value.
On to `O=c1[nH]cnc2c1ncn2C1CCC(CO)O1` (centres undefined), for which the inhibition is -27.6%.

As to `Nc1nc(Cl)nc2c1ncn2C1CC(O)C(CO)O1` (centres undefined), the inhibition is 24.5% and 43.1%.

Turning to `Nc1ccn(C2CCC(CO)O2)c(=O)n1` (centres undefined), the inhibition stood at 0.862%.

The same experiment, now with this note: LFS_MB_2R medulloblastoma cells, measured here: combination with cisplatin, at 5 µM, stronger effect = higher value.
Turning to `O=c1[nH]cnc2c1ncn2C1CCC(CO)O1` (centres undefined), the inhibition was -58%.

In the case of `Nc1nc(Cl)nc2c1ncn2C1CC(O)C(CO)O1` (centres undefined), the inhibition was 61.9% and 69.5%.

For the compound `Nc1ccn(C2CCC(CO)O2)c(=O)n1` (centres undefined), the inhibition was found to be 2.6%.

The nature of another experiment: MDA-MB-436 breast carcinoma cell growth inhibition, synergistic combos for chromothripsis tumors, BGB or cisplatin combos (AID 1671458; call rule not given here;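 also: cells exposed for 96 hours; 0% = vehicle DMSO and 100% = killing by high DMSO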). The settings on record: MDA-MB-436 breast carcinoma growth inhibition, drug combinations; at 0.5 µM; stronger effect = higher value.
Consider `O=c1[nH]cnc2c1ncn2C1CCC(CO)O1` (centres undefined), for which the inhibition was -28.3% (inactive).

For the compound `Nc1nc(Cl)nc2c1ncn2C1CC(O)C(CO)O1` (centres undefined), the inhibition is 3.02% (inactive) and 2.95% (inactive).

Take `Nc1ccn(C2CCC(CO)O2)c(=O)n1` (centres undefined): the inhibition is -21.2% (inactive).

The same experiment, now with this note: MDA-MB-436 breast carcinoma growth inhibition, drug combinations; measured here: BGB combination; at 0.5 µM; stronger effect = higher value.
Consider `O=c1[nH]cnc2c1ncn2C1CCC(CO)O1` (centres undefined), for which the inhibition was -25.6%.

As to `Nc1nc(Cl)nc2c1ncn2C1CC(O)C(CO)O1` (centres undefined), the inhibition is -5.54% and -2.62%.

Regarding `Nc1ccn(C2CCC(CO)O2)c(=O)n1` (centres undefined), the inhibition is -29.5%.

The same experiment, now with this note: MDA-MB-436 breast carcinoma growth inhibition, drug combinations; measured here: BGB combination; at 5 µM; stronger effect = higher value.
`O=c1[nH]cnc2c1ncn2C1CCC(CO)O1` (centres undefined): the inhibition was -24.3%.

In the case of `Nc1nc(Cl)nc2c1ncn2C1CC(O)C(CO)O1` (centres undefined), the inhibition was 46.1% and 53.6%.

In the case of `Nc1ccn(C2CCC(CO)O2)c(=O)n1` (centres undefined), the inhibition is -21.7%.

Still in this experiment, the particulars now being: MDA-MB-436 breast carcinoma growth inhibition, drug combinations; measured here: cisplatin combination; at 0.5 µM; stronger effect = higher value.
For `O=c1[nH]cnc2c1ncn2C1CCC(CO)O1` (centres undefined), the inhibition was -38.2%.

As for `Nc1nc(Cl)nc2c1ncn2C1CC(O)C(CO)O1` (centres undefined), the inhibition was -4.37% and -12.8%.

As to `Nc1ccn(C2CCC(CO)O2)c(=O)n1` (centres undefined), the inhibition was -25.6%.

The same experiment, now with this note: MDA-MB-436 breast carcinoma growth inhibition, drug combinations; measured here: cisplatin combination; at 5 µM; stronger effect = higher value.
Regarding `O=c1[nH]cnc2c1ncn2C1CCC(CO)O1` (centres undefined), the inhibition was -39%.

For `Nc1nc(Cl)nc2c1ncn2C1CC(O)C(CO)O1` (centres undefined), the inhibition was 61.1% and 70%.

`Nc1ccn(C2CCC(CO)O2)c(=O)n1` (centres undefined): the inhibition was -2.99%.

Another experiment in a line: UWB1.289_BRCA1 ovarian cancer growth, cell-based, BGB or cisplatin combinations (AID 1671459). The following applies: UWB1.289 BRCA1 ovarian carcinoma, drug combinations, BGB combination, concentration series, at 5 µM, stronger effect = higher value.
On to `O=c1[nH]cnc2c1ncn2C1CCC(CO)O1` (centres undefined), for which the inhibition is -6.99%.

Regarding `Nc1nc(Cl)nc2c1ncn2C1CC(O)C(CO)O1` (centres undefined), the inhibition was 43.2% and 57.7%.

On to `Nc1ccn(C2CCC(CO)O2)c(=O)n1` (centres undefined), for which the inhibition is -17.4%.

The same experiment, now with this note: UWB1.289 BRCA1 ovarian carcinoma, drug combinations, at 0.5 µM, stronger effect = higher value.
For `O=c1[nH]cnc2c1ncn2C1CCC(CO)O1` (centres undefined), the inhibition was -4.59% (inactive).

Consider `Nc1nc(Cl)nc2c1ncn2C1CC(O)C(CO)O1` (centres undefined), for which the inhibition is 20.9% (inactive) and 19.3% (inactive).

For the compound `Nc1ccn(C2CCC(CO)O2)c(=O)n1` (centres undefined), the inhibition is -16.8% (inactive).

The same experiment, now with this note: UWB1.289 BRCA1 ovarian carcinoma, drug combinations, cisplatin combination, concentration series, at 5 µM, stronger effect = higher value.
`O=c1[nH]cnc2c1ncn2C1CCC(CO)O1` (centres undefined): the inhibition was found to be 5.72%.

With `Nc1nc(Cl)nc2c1ncn2C1CC(O)C(CO)O1` (centres undefined), the inhibition was 48.4% and 63.7%.

In the case of `Nc1ccn(C2CCC(CO)O2)c(=O)n1` (centres undefined), the inhibition is -7.33%.

The next experiment can be described thus: human astrocyte viability loss, single and combined drugs, cytotoxicity control for chromothriptic childhood tumor combination screen, cell-based, BGB or cisplatin IC20 combos (AID 1671460).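 Also: cells exposed to compounds for 96 hours before viability readout; 0% = vehicle and 100% = killing control.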 The settings on record: Human astrocytes, drug combinations, at 0.5 µM, stronger effect = higher value.
As to `O=c1[nH]cnc2c1ncn2C1CCC(CO)O1` (centres undefined), the inhibition is 4.8% (inactive).

Take `Nc1nc(Cl)nc2c1ncn2C1CC(O)C(CO)O1` (centres undefined): the inhibition was 58.1% (inactive) and 38.4% (inactive).

Regarding `Nc1ccn(C2CCC(CO)O2)c(=O)n1` (centres undefined), the inhibition was -3.66% (inactive).

One may read the inhibition as the change of the read-out against control, counted positive when it falls.
